Measurements as given in PubChem BioAssay (NCATS).
Records with an inconclusive call do not appear. Activity calls are given as the source filed them. The call rests on the fitted dose curve; in most records, active means well fitted inhibition curve with a large enough effect; inconclusive means small, poorly fitted or top-dose-only effect; inactive means flat fitted curve, though single readings scatter.

What was measured:
[1] = qHTS profiling for inhibitors of Plasmodium falciparum proliferation (AID 504749); further: nearly all actives have a fitted effect of over 60% in size;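 on activity, negative = inhibition: 0% = DMSO vehicle and full inhibition = artemisinin control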; settings: P. falciparum in erythrocytes, SYBR Green DNA, 72 h
In short: (§1)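 P. falciparum-infected erythrocytes (0.3% parasitemia, 2.5% hematocrit final) were exposed to compounds for 72 h at 37 C in 5% CO2, then lysed with SYBR Green buffer overnight at room temperature; parasite DNA fluorescence was normalized to artemisinin and DMSO controls.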

[2] = system: 3D7; assay: as above; settings: P. falciparum in erythrocytes, SYBR Green DNA, 72 h; series mostly up to 28.7 µM
In short: as §1

[3] = system: AA1029; assay: as above; settings: P. falciparum in erythrocytes, SYBR Green DNA, 72 h; series mostly up to 28.7 µM
In short: as §1

[4] = system: AS120; assay: as above; settings: P. falciparum in erythrocytes, SYBR Green DNA, 72 h; series mostly up to 28.7 µM
In short: as §1

[5] = system: ATS189; assay: as above; settings: P. falciparum in erythrocytes, SYBR Green DNA, 72 h; series mostly up to 28.7 µM
In short: as §1

[6] = system: ATS95; assay: as above; settings: P. falciparum in erythrocytes, SYBR Green DNA, 72 h; series mostly up to 28.7 µM
In short: as §1

[7] = system: C2A; assay: as above; settings: P. falciparum in erythrocytes, SYBR Green DNA, 72 h; series mostly up to 28.7 µM
In short: as §1

[8] = system: CP185; assay: as above; settings: P. falciparum in erythrocytes, SYBR Green DNA, 72 h; series mostly up to 28.7 µM
In short: as §1

[9] = system: CP191; assay: as above; settings: P. falciparum in erythrocytes, SYBR Green DNA, 72 h; series mostly up to 28.7 µM
In short: as §1

[10] = system: CP192; assay: as above; settings: P. falciparum in erythrocytes, SYBR Green DNA, 72 h; series mostly up to 28.7 µM
In short: as §1

[11] = system: CP194; assay: as above; settings: P. falciparum in erythrocytes, SYBR Green DNA, 72 h; series mostly up to 28.7 µM
In short: as §1

[12] = system: CP201; assay: as above; settings: P. falciparum in erythrocytes, SYBR Green DNA, 72 h; series mostly up to 28.7 µM
In short: as §1

[13] = system: CP203; assay: as above; settings: P. falciparum in erythrocytes, SYBR Green DNA, 72 h; series mostly up to 28.7 µM
In short: as §1

[14] = system: CP211; assay: as above; settings: P. falciparum in erythrocytes, SYBR Green DNA, 72 h; series mostly up to 28.7 µM
In short: as §1

[15] = system: CP215; assay: as above; settings: P. falciparum in erythrocytes, SYBR Green DNA, 72 h; series mostly up to 28.7 µM
In short: as §1

[16] = system: CP217; assay: as above; settings: P. falciparum in erythrocytes, SYBR Green DNA, 72 h; series mostly up to 28.7 µM
In short: as §1

[17] = system: CP237; assay: as above; settings: P. falciparum in erythrocytes, SYBR Green DNA, 72 h; series mostly up to 28.7 µM
In short: as §1

[18] = system: CP238; assay: as above; settings: P. falciparum in erythrocytes, SYBR Green DNA, 72 h; series mostly up to 28.7 µM
In short: as §1

[19] = system: CP247; assay: as above; settings: P. falciparum in erythrocytes, SYBR Green DNA, 72 h; series mostly up to 28.7 µM
In short: as §1

[20] = system: 7G8; assay: as above; settings: P. falciparum in erythrocytes, SYBR Green DNA, 72 h; series mostly up to 28.7 µM
In short: as §1

[21] = at 28.7 µM (top of the series), parasite line A
[22] = at 28.7 µM (top of the series), parasite line B
[23] = at 12.8 µM (top of the series), parasite line A
[24] = at 12.8 µM (top of the series), parasite line B
Potency means the concentration at half of the fitted maximal effect.

CCCCCCCCCCCCCCCCOP(=O)([O-])OCC[N+](C)(C)C
inactive: activity, negative = inhibition [1, 21] -1.43% | activity, negative = inhibition [1, 22] 12.3% | Potency [2] | Potency [3] | Potency [4] | Potency [5] | Potency [6] | Potency [7] | Potency [8] | Potency [9] | Potency [10] | Potency [11] | Potency [12] | Potency [13] | Potency [14] | Potency [15] | Potency [16] | Potency [17] | Potency [18] | Potency [19]

CCN1CCC[C@H]1CNC(=O)c1c(OC)ccc(Br)c1OC
inactive: activity, negative = inhibition [1, 21] 12.1% | activity, negative = inhibition [1, 22] 10% | Potency [2] | Potency [20] | Potency [4] | Potency [5] | Potency [6] | Potency [7] | Potency [8] | Potency [9] | Potency [10] | Potency [11] | Potency [12] | Potency [13] | Potency [14] | Potency [15] | Potency [16] | Potency [18]

CCOC(=O)COc1ccc2c(C)c(CCN(CC)CC)c(=O)oc2c1Cl
inactive: activity, negative = inhibition [1, 22] -29.4% | Potency [2] | Potency [20] | Potency [3] | Potency [5] | Potency [6] | Potency [8] | Potency [10] | Potency [11] | Potency [12] | Potency [13] | Potency [14] | Potency [15] | Potency [16] | Potency [17] | Potency [19]
active: Potency ([1]; parasite line A) 3.55 µM

Cc1cc(N)c2cc(NC(=O)Nc3ccc4nc(C)cc(N)c4c3)ccc2n1
active: Potency ([1]; parasite line A) 8.91 µM | Potency ([1]; parasite line B) 11.2 µM | Potency [2] 7.08 µM | Potency [20] 2.24 µM | Potency [3] 14.1 µM | Potency [4] 12.6 µM | Potency [5] 5.62 µM | Potency [6] 11.2 µM | Potency [7] 10 µM | Potency [8] 11.2 µM | Potency [9] 0.631 µM | Potency [10] 3.79 µM | Potency [13] 5.36 µM | Potency [14] 3.79 µM | Potency [16] 8.91 µM | Potency [17] 5.01 µM | Potency [18] 12.6 µM | Potency [19] 12.6 µM

O=C(OCCOCCO)c1ccccc1Nc1cccc(C(F)(F)F)c1
inactive: activity, negative = inhibition [1, 23] 9.49% | activity, negative = inhibition [1, 24] 3.82% | Potency [2] | Potency [20] | Potency [3] | Potency [4] | Potency [5] | Potency [6] | Potency [7] | Potency [8] | Potency [9] | Potency [10] | Potency [11] | Potency [12] | Potency [14] | Potency [15] | Potency [16] | Potency [17] | Potency [18] | Potency [19]

NC(=NCCCCCCN=C(N)/N=C(\N)Nc1ccc(Cl)cc1)/N=C(\N)Nc1ccc(Cl)cc1
active: Potency ([1]; parasite line A) 3.16 µM | Potency ([1]; parasite line B) 3.98 µM | Potency [2] 1.41 µM | Potency [20] 0.251 µM | Potency [3] 1 µM | Potency [4] 1.26 µM | Potency [5] 1.78 µM | Potency [6] 2 µM | Potency [7] 2.24 µM | Potency [8] 1.78 µM | Potency [9] 1.12 µM | Potency [10] 1.69 µM | Potency [11] 1.51 µM | Potency [12] 3.79 µM | Potency [14] 1.51 µM | Potency [15] 1.9 µM | Potency [16] 2 µM | Potency [17] 0.891 µM | Potency [18] 2.24 µM | Potency [19] 2.24 µM

CC(=O)N/N=C/c1ccc([N+](=O)[O-])o1
active: Potency ([1]; parasite line A) 1.12 µM | Potency ([1]; parasite line B) 12.6 µM | Potency [20] 7.94 µM | Potency [4] 7.08 µM
inactive: Potency [2] | Potency [5] | Potency [10] | Potency [11] | Potency [12] | Potency [13] | Potency [15] | Potency [18]

O=C1OC(c2ccc(O)cc2)(c2ccc(O)cc2)c2ccccc21
inactive: activity, negative = inhibition [1, 21] -7.68% | activity, negative = inhibition [1, 22] 10.2% | Potency [2] | Potency [20] | Potency [3] | Potency [4] | Potency [6] | Potency [7] | Potency [8] | Potency [9] | Potency [11] | Potency [12] | Potency [13] | Potency [14] | Potency [15] | Potency [16] | Potency [17] | Potency [18] | Potency [19]

C[C@@H]1C[C@H]2[C@@H]3CCC4=CC(=O)C=C[C@]4(C)[C@@]3(F)[C@@H](O)C[C@]2(C)[C@H]1C(=O)CO
active: Potency [20] 11.2 µM | Potency [5] 0.316 µM
inactive: activity, negative = inhibition [1, 21] -3.59% | activity, negative = inhibition [1, 22] -8.33% | Potency [2] | Potency [3] | Potency [4] | Potency [6] | Potency [7] | Potency [8] | Potency [9] | Potency [11] | Potency [12] | Potency [14] | Potency [15] | Potency [16] | Potency [18] | Potency [19]

CC(Cc1cccc(C(F)(F)F)c1)NCCOC(=O)c1ccccc1 (centres undefined)
inactive: activity, negative = inhibition [1, 21] 15.8% | activity, negative = inhibition [1, 22] 6.99% | Potency [2] | Potency [3] | Potency [4] | Potency [5] | Potency [6] | Potency [7] | Potency [8] | Potency [9] | Potency [10] | Potency [12] | Potency [14] | Potency [15] | Potency [16] | Potency [18] | Potency [19]
active: Potency [20] 8.91 µM

CCOC(=O)c1cccc(N)c1
inactive: activity, negative = inhibition [1, 21] 6.66% | activity, negative = inhibition [1, 22] 6.86% | Potency [2] | Potency [20] | Potency [3] | Potency [4] | Potency [5] | Potency [6] | Potency [7] | Potency [8] | Potency [9] | Potency [16] | Potency [17] | Potency [18] | Potency [19]

CC[N+](CC)(CCNC(=O)C(=O)NCC[N+](CC)(CC)Cc1ccccc1Cl)Cc1ccccc1Cl
active: Potency ([1]; parasite line A) 1.12 µM | Potency ([1]; parasite line B) 0.794 µM | Potency [20] 7.94 µM | Potency [3] 2.82 µM | Potency [4] 1 µM | Potency [5] 2.24 µM | Potency [6] 2.82 µM | Potency [7] 10 µM | Potency [8] 1.58 µM | Potency [9] 4.47 µM | Potency [11] 2.39 µM | Potency [12] 4.78 µM | Potency [13] 1.35 µM | Potency [14] 1.07 µM | Potency [15] 3.79 µM | Potency [16] 7.94 µM | Potency [17] 3.16 µM | Potency [18] 2.51 µM | Potency [19] 3.55 µM

C[C@H]1[C@H](NC(=O)/C(=N/OC(C)(C)C(=O)O)c2csc(N)n2)C(=O)N1S(=O)(=O)O (stereo in doubt)
inactive: activity, negative = inhibition [1, 23] 1.65% | activity, negative = inhibition [1, 24] 14.2% | Potency [2] | Potency [3] | Potency [4] | Potency [5] | Potency [6] | Potency [7] | Potency [8] | Potency [9] | Potency [10] | Potency [11] | Potency [12] | Potency [13] | Potency [14] | Potency [15] | Potency [16] | Potency [17] | Potency [18] | Potency [19]
